PubChem BioAssay (NCI)
This is part of a sample that, as a whole, favours compounds with a hit. Of some 83,000 tested, about 20% had one in any assay.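 Note: values are percent growth. 100 is the growth of untreated cells, values between 100 and 0 indicate rising inhibition; between -100 and 0 indicates cell death.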 Unmarked numbers belong to inactive results. The source made the active and inactive calls. The calls were made as follows: active = growth percent below 10; inactive = the rest.

Key:
Assay in all cases: NCI-60 one-dose screen, 48 h (100 = growth as untreated, 0 = no growth, -100 = all killed)
Conditions in all cases: 10 µM unless noted
T-47D breast = test system: T-47D breast
BT-549 breast = test system: BT-549 breast
MDA-MB-435 melanoma = test system: MDA-MB-435 melanoma
SW-620 colon = test system: SW-620 colon
MCF7 breast = test system: MCF7 breast
HCT-116 colon = test system: HCT-116 colon
HCC-2998 colon = test system: HCC-2998 colon
KM12 colon = test system: KM12 colon

Row | Compound | growth (T-47D breast) | growth (BT-549 breast) | growth (MDA-MB-435 melanoma) | growth (SW-620 colon) | growth (MCF7 breast) | growth (HCT-116 colon) | growth (HCC-2998 colon) | growth (KM12 colon)
1 | CCCc1[nH]c(-c2cc(N)ccc2Cl)c2c1C(=O)CCCC2 | 75.7% | 111% | 99.5% | 105% | 87.1% | 95.2% | 101% | 93.7%
2 | CC1(C)CC[C@]23CC[C@]4(C)[C@H](CC[C@@H]5[C@@]6(C)CC[C@H](N)C(C)(C)[C@@H]6CC[C@]54C)[C@H]2[C@H]1OC3 | 88.1% | 88.9% | 90.6% | -44.3% (active) | -8.5% (active) | -82.7% (active) | -15.9% (active) | 18%
3 | CCOC(=O)C1=C(C)NC(C)=C(C(=O)OC(C)C)C1c1cccc(C#N)c1 (stereo not given) | 95.1% | 126% | 104% | 99.2% | 94.5% | 94% | 104% | 98%
4 | Cc1ccc2c(n1)C(=O)C(Cl)=C(Nc1cc(C(F)(F)F)cc(C(F)(F)F)c1)C2=O | -9.18% (active) | 115% | 93.8% | 2.41% (active) | -24.9% (active) | 42% | 96.5% | 97%
5 | Cc1ncn(-c2ccc(/C=N/Nc3ccnc4cc(Cl)ccc34)cc2)c1C | -61.6% (active) | -93.7% (active) | -80.2% (active) | -60.4% (active) | -69.1% (active) | -83.6% (active) | -44.5% (active) | -25.8% (active)
6 | CNCCN(C)c1ccc(Nc2cc(NC3CC3)n3ncc(C#N)c3n2)cc1NC(C)=O | -16.2% (active) | -54.7% (active) | 6.93% (active) | -2.54% (active) | -0.902% (active) | -5.45% (active) | 10.2% | 8.46% (active)
7 | CN(C)c1cccc2c(S(=O)(=O)Nc3cccc(-c4csc(NC(=O)CCCCCN5CCN(CCO)CC5)n4)c3)cccc12 | 82.7% | 87.5% | 65.6% | 98.4% | 35.8% | 36.2% | 90.3% | 88.6%
8 | O=C(/C=C/c1cccc(Br)c1)c1cccc(OCCCCOc2cccc(C(=O)/C=C/c3cccc(Br)c3)c2)c1 | 104% | 117% | 105% | 98.3% | 89.5% | 87% | 118% | 98.7%
9 | C/C(CC1(O)C(=O)Nc2ccccc21)=N\O (stereo not given) | 83.7% | 101% | 104% | 94.5% | 95.2% | 98.1% | 111% | 101%
10 | Cn1ncc2c(C(=O)c3ccc(F)cc3)nc(C(C)(C)C)nc21 | 102% | 98.4% | 97.9% | 95.9% | 93.6% | 95.3% | 103% | 100%
11 | Cc1ccsc1[C@H]1c2[nH]c3ccccc3c2C[C@H]2C(=O)N(CCCCCCC(=O)NO)CC(=O)N12 | 57.6% | 106% | 90.6% | 82.5% | 50.1% | 68.1% | 88.1% | 81.1%
12 | CC(C)(C)c1cc(NC(=O)Nc2ccc(-c3cn4c5c(sc4n3)CCc3c[nH]cc3-5)cc2)no1 | 18.5% | 18.7% | 26% | 17.8% | -6.97% (active) | 23.2% | 24% | 6.68% (active)
13 | CCn1c2ccc(/C=N/N(C)S(=O)(=O)CCN(C)C)cc2c2cc(/C=N/N(C)S(=O)(=O)CCN(C)C)ccc21 | 88.6% | 72.4% | 62% | 30.6% | 22.1% | 14.3% | 63.4% | 81.4%
14 | COc1ccc(C2C(C#N)=C(/N=C/c3ccc(Cl)cc3)Oc3c2sc2c(C)cccc32)cc1 (stereo not given) | 17.9% | 49.5% | -23.5% (active) | 31.2% | 21.5% | 13.4% | 16.7% | 23.1%
15 | CN1CCN(c2ccc(Nc3nc(NCCNS(=O)(=O)c4ccc5ccccc5c4)c4sccc4n3)cc2)CC1 | 55.2% | 86.7% | 53.7% | 35.2% | 32.9% | 14.7% | 72.3% | 86.7%
